# Screening data deposited in PubChem BioAssay by National Center for Advancing Translational Sciences (NCATS).
# Tau fibril ThT: blocks human tau fibril formation measured by thioflavin T; P10636; recombinant tau K18 P301L, heparin-induced fibrillization, ThT fluorescence; Potency, µM (highest dose often 57.4 µM), inactives show at the highest dose activity, negative = inhibition, most hits filed as inhibitors; actives 2.1% (n = 270,000); further: nearly all actives have a fitted effect of over 55% in size
# Target sequence (P10636 561-689 P618L limits assumed): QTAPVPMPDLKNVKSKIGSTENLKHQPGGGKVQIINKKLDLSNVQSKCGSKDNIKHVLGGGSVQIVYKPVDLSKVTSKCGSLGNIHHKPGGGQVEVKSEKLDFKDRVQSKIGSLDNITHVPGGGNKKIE
#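 Recombinant human tau K18 fragment […] carrying P301L, 15 uM unlabeled plus 0.24 uM Alexa 594-labeled, was fibrillized with 20 uM heparin in 100 mM sodium acetate pH 7 for 6 hr at 37 C; 30 uM ThT fluorescence read after 1 hr.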
# Tau FP inhib: inhibitors of human tau fibril formation; P10636; K18 P301L tau heparin fibrillization, Alexa594 FP, 6 h; Potency, µM (highest dose often 57.7 µM), for inactives: at the highest dose activity, negative = inhibition, most hits filed as inhibitors; actives 0.39% (n = 280,000); AID 1468; further: nearly all actives have a fitted effect of over 55% in size
#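 Read-out: fluorescence polarization of Alexa 594-labeled tau (0.24 uM), 555 nm excitation, 632 nm emission. Mixtures held 15 uM unlabeled K18 P301L, compound and 20 uM heparin, pH 7 acetate buffer, incubated 6 hr at 37 C.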
# TR SRC2 fluor cs: Texas Red fluorescence interference in TRb-SRC2 counter-screen; actives 0.29% (n = 280,000); Potency, µM (top dose mostly 106 µM), inactives show top-dose fluorescence change, negative = quenching; TRb/SRC2 Texas Red total fluorescence interference; active means well fitted curve in either direction with a large enough effect; inconclusive means small, poorly fitted or top-dose-only effect
#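 Human TRb ligand-binding domain at 0.6 uM with 20 nM Texas Red SRC2 peptide in Tris buffer containing 1 uM T3 and 5% DMSO, incubated with compound 5 h at ambient temperature. Total fluorescence (555/632 nm) calculated as parallel + 2 × perpendicular.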
# Tau fluor counter: counter-screen for tau fibril formation inhibitors. tau K18 P301L Alexa594 fluorescence, heparin fibrillization. Potency, µM (top dose mostly 57.7 µM), for inactives: at the highest dose activity change, negative = decrease. actives 0.93% (n = 280,000). AID 1463; further: nearly all actives have a fitted effect of over 55% in size
#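 Human tau K18 P301L (15 uM unlabeled, 0.24 uM Alexa 594-labeled) in 100 mM sodium acetate pH 7 with 20 uM heparin, 6 hr at 37 C. ThT 30 uM added, 1 hr ambient; Alexa 594 FP and total fluorescence read at 555/632 nm.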
# TRb-SRC2 inh: TRbeta-SRC2 interaction inhibition; P10828; TRbeta-SRC2 peptide binding, fluorescence polarization; receptor liganded with 1 µM T3; Potency, µM (top dose mostly 106 µM), inactives show at the highest dose activity change, negative = inhibition, usual class: inhibitors; actives 0.065% (n = 280,000);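 further: plate controls were bound peptide for no effect and peptide without receptor for full effect; nearly all actives have a fitted effect of over 50% in size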
#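 TRb LBD 0.6 uM + Texas Red SRC2 peptide 20 nM, 1 uM T3, Tris buffer w/ 5% DMSO; compound pinned, 5 h RT; FP read ex 555/em 632; normalized to unbound and bound controls.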
# * = called active by the depositor; ? = inconclusive; . = no result shown; [ ] = another dose, or the depositor's remark. In the library only some 3% were active in any assay of this set; here they are far more common. Unless noted, the call rests on the fitted dose curve; in most records, active means well fitted curve in the direction sought with a large enough effect; inconclusive means small, poorly fitted or top-dose-only effect, or another doubt; inactive means no such curve, though single readings can be large; an effect the other way counts as inactive or inconclusive. Unless noted, on the % scale 0 is the no-effect control and ±100 the full control effect; potency means the concentration at half of the fitted maximal effect.
SMILES,Tau fibril ThT,Tau FP inhib,TR SRC2 fluor cs,Tau fluor counter,TRb-SRC2 inh
CCn1c(SCC(=O)NNC(=O)c2ccc(OC)cc2)nnc1-c1ccco1,5.6µM*,0%[2.34 µM],-3%,-45%,-8%
CCn1c(-c2cc(-c3ccccc3)sc2N)n[nH]c1=S,?,10%,-1%,14µM*[quencher],-8%
CCN(CC)c1ccc(-n2cc3c(=O)n(C)c(=O)n(C)c3c2)cc1,5µM*,6%,-9%,?,-3%
Cc1ccc(NS(=O)(=O)c2ccc(Cl)c(C(=O)Nc3ccccc3-c3nc4ccccc4[nH]3)c2)cc1C,?,14µM*,0%,?,5%
COc1ccccc1CNC(=O)c1cc2sccc2n1Cc1ccc(Cl)cc1,3%,?,-1%,-12%,-3%
Cc1cc(C)c(NC(=O)CCn2c(=O)c3cccn3c3cccnc32)c(C)c1,17%,-2%,1%,17%,3%
Cc1ccc(N=N/C(=C\O)C(=O)c2ccc(Cl)cc2)cc1,28µM*,0%,-1%,-20%,-2%
O=C(O)c1ccc(Cl)cc1Cl,.,.,0%,.,8%
Cc1ccccc1NCC(=O)N/N=C/c1c[nH]c2ccccc12,?,?,-11%,16µM*[quencher],12%
COc1ccc(-n2cc(-c3ccccc3)c3c(N4CCCC(C)C4)ncnc32)cc1 (configuration not stated),-1%,2%,-2%,-4%,0%
COc1ccc2c(c1)-c1nc(NC(=O)c3cc(OC)c(OC)c(OC)c3)sc1CC2,-12%,4%,2%,?,2%
CCOC(=O)c1c(NC(=O)C2CC2)sc(C)c1CC,28µM*,?,-4%,-22%,6%
CO/N=C(\C(=O)N[C@@H]1C(=O)N2C(C(=O)O)=C(CSc3nc(=O)c(O)nn3C)CSC12)c1csc(N)n1 (some centres not stated),?,?,-4%,?,9%
COc1ccc(OC)c(NC(=O)CN(C)S(=O)(=O)c2ccc3[nH]c4c(c3c2)CCCC4)c1,-1%,7%,-1%,?,0%
CCCCC(=O)/C=C/n1c(=S)oc2ccccc21,14µM*,?,2%,-7%,-24%
COc1cc(OC)c2c(C)cc(=O)oc2c1C(CCN1CCCC(C)C1)c1ccc(N(C)C)cc1 (configuration not stated),.,.,-2%,.,-3%
CC(=O)C1=C(S(=O)(=O)c2ccc(C)cc2)CS(=O)(=O)C1,25µM*,28µM*,-1%,-20%,-6%
COc1ccc(CCNC(=O)C2(c3cccs3)CCOCC2)cc1OC,-5%,2%,0%,-7%,-11%
CCc1ccc2[nH]c(=O)c(C(c3nnnn3CCOC)N3CCN(c4ccccc4F)CC3)cc2c1 (configuration not stated),18µM*,?,-3%,-24%,-3%
CC1Cc2c(-c3ccccc3)nc3c(c2CO1)CN(CCOc1ccccc1)CC3 (configuration not stated),-9%[11.5 µM],6%[11.6 µM],-3%[11.2 µM],-5%[11.6 µM],0%[11.2 µM]
CC1(C)OC(=O)N(c2ccccc2)C12C=Cc1cc(Br)ccc1O2 (configuration not stated),-7%,0%,-5%,-4%,0%
CCOC(=O)c1c(NC(=O)Cc2coc3cc(C)cc(C)c23)sc2c1CCC2,?,-13%,0.025µM*[quencher],-24%,?
N#C/C(=C\c1ccc(O)c(O)c1)C(=O)NCCc1ccccc1,?,12%,-4%,?,4%
COc1ccc(/C=C/C(=O)Nc2ccc(Cl)c(Cl)c2)cc1OC,?,14µM*,1%,10µM*[quencher],-3%
CC(=O)c1sc2nsc(SCCN3CCCC3)c2c1N,10µM*,-21%,0%,-20%,-5%
